Source: PubChem BioAssay
gsp ag – qHTS for Agonist of gsp, the Etiologic Mutation Responsible for Fibrous Dysplasia/McCune-Albright Syndrome: qHTS. gsp mutant cells, cAMP HTRF, 30 min. Potency, µM (highest dose often 76.9 µM), most hits filed as activators. actives 0.13% (n = 340,000). AID 624287, 2012; active = well fitted activation curve with a large enough effect; inconclusive = small, poorly fitted or top-dose-only effect, or another doubt; inactive = no such curve, though single readings can be large or run the other way; cell line not stated here;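 note: phosphodiesterase inhibitor Ro 20-1724 added with compounds to block cAMP breakdown; nearly all actives have a fitted effect of over 60% in size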
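Cells in DMEM/10% FBS with G418 were pretreated with compounds in DMSO plus […] (300 uM stock) for 30 min at 37C. cAMP was measured by HTRF (cAMP-d2 plus anti-cAMP antibody-K) after 30 min at room temperature.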
gsp antag – qHTS for Antagonists of gsp, the Etiologic Mutation Responsible for Fibrous Dysplasia/McCune-Albright Syndrome: qHTS | gsp-mutant cells, cAMP HTRF, 30 min | Potency, µM (series often up to 76.9 µM), actives largely listed as inhibitors | actives 0.4% (n = 340,000); calls by dose curve; cell line not stated here;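 note: intracellular cAMP measured with PDE inhibitor Ro 20-1724 present during compound exposure; nearly all actives have a fitted effect of over 65% in size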
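HTRF cAMP measurement after 30 min RT detection following 30 min, 37C compound treatment alongside […] (added as 300 uM solution) in G418-selected cells seeded at 2000/well and grown 16–24 h.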
RXFP1 agonist – qHTS Assay for Agonists of the Relaxin Receptor RXFP1; Relaxin receptor 1 (Homo sapiens), Q9HBX9; HEK293T-RXFP1 cAMP TR-FRET, 30 min; response scale: percent of porcine relaxin response, buffer zero; Potency, µM (highest dose often 57.5 µM), usual class: activators; actives 0.3% (n = 370,000); active = well fitted activation curve with a large enough effect; inconclusive = small, poorly fitted or top-dose-only effect; note: nearly all actives have a fitted effect of over 60% in size
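Agonist response is measured as cAMP accumulation in an RXFP1-transfected HEK293T line under PDE4 inhibition. Values are scaled between buffer-only and 29 nM porcine relaxin, and EC50s come from standard Hill equation fits.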
pAkt inh – HTS Assay for Inhibitors of Akt Phophorylation: Primary Screen; Neuro2A IGF-stimulated pAkt S473 HTRF, 20 min; active compounds read low; activity change, % for hits at 50 µM; actives 0.32% (n = 360,000); AID 651550, 2012; in the data active = activity change below about -80%; inconclusive = mostly about -51% to -80%
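Neuro2A cells in DMEM with 0.5% FBS, overnight at 37 deg C, given compound at single 50 µM final, then IGF (6 nM final) for 20 min at 37 deg C. Lysed; phospho-Akt Ser473 by HTRF after 24 h, 665/615 ratio.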
RXFP1 antagonist – qHTS Assay for Antagonists of the Relaxin Receptor RXFP1; AID 1259400, 2018; actives 0.59% (n = 350,000); activity change, negative = inhibition, % at 57.5 µM; HEK293-RXFP1, relaxin-stimulated cAMP HTRF, 30 min; active compounds read low;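 active = activity change of -60% or lower, but not beyond a set lower limit; inconclusive = change between -60% and -40%, or beyond the set limit; inactive = change above -40%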
A number is an active result; 0 = inactive; ? = inconclusive; - = not tested or not shown; + = active, no number; ! = a repeat was not active; [ ] = remark or other dose. Sampled rows, rich in hits. Any-hit rate of the full collection: about 1.2%.

SMILES	gsp ag	gsp antag	RXFP1 agonist	pAkt inh	RXFP1 antagonist
O=c1[nH]c(=O)n(Cc2ccccc2)c2nc(-c3ccco3)cc(C(F)(F)F)c12	0	0	0	-110%	0
O=[N+]([O-])c1ccc(S(=O)(=O)Nc2ccc(-c3ccc(N4CCCC4)nn3)cc2)cc1	0	20µM	0	0	0
Cc1cccc(OCCc2c(C)[nH]c(=S)[nH]c2=O)c1	0[15.4 µM]	0	0	0	-118
COc1ccc(CCNC(=O)COc2ncnc3cc([N+](=O)[O-])ccc23)cc1	0	0	0	0	0
O=C(CSc1nc2ccccc2c(=O)[nH]1)N1CCCCCC1	0	0	0	0	0
COc1cccc(OC)c1C(=O)Nc1ccc2c(c1)Cc1ccccc1-2	0[15.4 µM]	0	0	0	0
CC(=O)OCCN1c2ccccc2Sc2cnccc21	0	-	-	0	0
COC(=O)c1cc(Br)ccc1NC(=O)Nc1ccccc1	0[15.4 µM]	0	0	0	0
Cn1c(SCc2ccc(C(C)(C)C)cc2)nnc1C1COc2ccccc2O1 (configuration not stated)	0	0	0	0	-69
CCOc1ccc(NC(=O)C2CC(=O)N(c3ccccc3F)C2)cc1 (configuration not stated)	0	0	0	0	0
O=C(C=Cc1ccccn1)c1ccccc1	0	0	-	0	-65
Cc1ccccc1Cn1c2ccccc2c2cnn(CC(=O)NCCCc3ccccc3)c(=O)c21	-	-	0	-	0
Cc1cccc(-n2c(-c3csc(C)c3)n[nH]c2=S)c1	0	0	0	0	-66
CN(c1nnc(NC(=O)Nc2ccc(Br)cc2)s1)C1CCCCC1	-	-	0	-	0
Cc1cc(C)cc(N(C(=O)c2snc(C(N)=O)c2N)C(C(=O)NCC2CCCO2)c2ccc(C)o2)c1 (configuration not stated)	0	0	0	0	-61
CCOC(=O)/C=c1/s/c(=C/c2ccc3cc(OC)ccc3c2)c(=O)n1CC(=O)NCc1ccc2c(c1)OCO2	0	0	-	0	-79
COc1ccc(CN2CCc3c(c(=O)n4ncc(C(=O)N5CCN(c6ccccc6F)CC5)c4n3C)C2)cc1	-	-	0	-	0
CCOC(=O)N1CCN(C(=O)c2ccc(Cn3c(=S)[nH]c4cc(OCC)c(OCC)cc4c3=O)cc2)CC1	0[15.4 µM]	?	0	0	0
Cc1ccc2c(c1)N(C(=O)N1CCC(C(=O)NCCC3=CCCCC3)CC1)CC(C)O2 (configuration not stated)	-	-	0	-	0
CN(C)CCNc1nc2sc3c(c2c(=O)n1Cc1ccccc1)CCCCC3	0	0	0	0	-92
CCN[C@@H]1C[C@H](N)[C@@H](OC2OC(CN)=CCC2N)[C@H](O)[C@H]1O[C@H]1OC[C@](C)(O)[C@H](NC)[C@H]1O (some centres not stated)	-	-	-	-	0
COc1nc(-c2ccccc2)c2cc(Br)ccc2n1	13µM	0	-	0	0
Cc1ccc(C(=O)N/N=C\c2ccc([N+](=O)[O-])o2)cn1	8.9µM	0	0	0	0
CC(=O)N[C@@H](CO)C(=O)N[C@@H](CC(=O)O)C(=O)N[C@@H](CCCCN)C(=O)N1CCC[C@H]1C(=O)O	-	-	-	-	0
CC(NC(=O)CN(C)Cc1cccc(Cl)c1)c1ccccc1 (configuration not stated)	0[15.4 µM]	11.2µM	0	0	0
SMILES	gsp ag	gsp antag	RXFP1 agonist	pAkt inh	RXFP1 antagonist
O=[N+]([O-])c1cc(/C=N/O)ccc1Sc1ccccc1	0	0	0	0	-60
Cc1cc(C)n(-c2nc(SCCN(C)C)c3c4c(sc3n2)CCCC4)n1	0	0	0	0	-61
C=CCN(C(=O)CN1CCCCC1)c1nc(-c2ccccc2)cs1	0[15.4 µM]	0	0	0	0
Cc1cccc(N2CCN(c3ccc4cc(S(=O)(=O)N5CCC(C)CC5)ccc4n3)CC2)c1C	-	-	0	-	0
Cc1nc2c(c(=O)n1CCC1=CCCCC1)c1nc3ccccc3nc1n2/N=C/c1ccccc1	0	0	0	0	0
CN(C)c1ccc(NC(=O)C2C3C=CC(C3)C2C(=O)O)cc1 (configuration not stated)	0	28µM	0	0	-119
CCCCN(C)S(=O)(=O)c1cc(-c2cc(C)no2)ccc1C	-	-	0	-	0
COc1ccc(NC(=O)c2cnc(SCC(=O)Nc3nc4ccc(C)cc4s3)n(C)c2=O)cc1	-	-	0	-	0
CCOC(=O)c1ccc(OCCN2C[C@H](O)[C@@H](O)[C@H](O)[C@H]2CO)cc1	-	-	-	-	0
CCOC(=O)c1c(NC(=O)CSc2n[nH]c(-c3ccco3)n2)sc(C)c1C	0	0	0	0	-75
CN1CCN(C(=O)C2CCCCC2)CC1	-	-	-	-	0
CCC(=O)Nc1ccccc1C(=O)OCC(=O)c1cccc2ccccc12	0	0	0	-118.3%	0
COc1ccc(N(Cc2cccs2)C(=O)COc2cccc(C)c2C)cc1	-	-	0	-	-72
N#CC(C#N)=NNc1ccc(S(=O)(=O)N2CCCCC2)cc1	0	25µM	0	0	0
Cn1c(=NC(=O)C2CCN(S(=O)(=O)c3cccs3)CC2)sc2ccccc21	0	0	0	-91%!	0
Cc1cc(SCC(=O)N/N=C/c2ccc(O)c(O)c2)nc2ccccc12	0	0	0	0	-67
CN(C)CCNc1nc2sc3c(c2c(=O)n1-c1ccccc1)CCCCC3	0[15.4 µM]	0	0	0	0
Cc1ccc(-n2nnc3c(=O)oc4ccccc4c32)cc1	0	?	0	0	-89
COc1ccc(NC(=O)c2cc3nc(-c4ccc(C)c(C)c4)cc(C(F)(F)F)n3n2)cc1	-	-	0	-	-
CCN(CC)CC(=O)N1c2ccccc2Sc2ccccc21	0	0	0	0	0
O=C(NCC1CN(c2ccc(N3CCOCC3=O)cc2)C(=O)O1)c1ccc(Cl)s1 (configuration not stated)	-	-	-	-	0
Cc1cc(NC(=O)COC(=O)CCNS(=O)(=O)c2cccc(C(F)(F)F)c2)no1	0[15.4 µM]	0	0	0	0
O=C(OCC(=O)c1ccc[nH]1)c1ccc(Cl)c(Cl)c1	0	0	-	0	-87.1
COc1ccccc1OCCCCCc1c(C)n[nH]c1C	0	35µM	0	0	0
CN(C)Cc1nc2c(c(=O)[nH]1)C1(CCCCC1)Cc1ccccc1-2	0	0	0	0	-61.9
Cc1ccc(CN2CC(C(=O)Nc3ccncc3)CC2=O)cc1 (configuration not stated)	?	0	0	0	0
N#Cc1nc(COc2ccc(-c3ccccc3)cc2)oc1NCCCN1CCOCC1	0	0	0	0	-61.6
CCOC(=O)C(=CNc1cc(C)ccc1C)C(=O)OCC	0	35µM	0	0	0
O=[N+]([O-])c1ccc(Cl)c(S(=O)(=O)Nc2ccc(-c3ccc(N4CCCC4)nn3)cc2)c1	0[15.4 µM]	?	0	0	0
